# Rows were chosen to be rich in hits. Some 2.8% of all compounds tested hit in one or more screens of this group.
# GLP1R ag: agonists of human GLP-1 receptor | P43220 | HEK293 GLP-1R CRE-luciferase, luminescence, 4-6 h; cells express a hypersensitive GLP-1R form | Potency, µM (titrated, usually from 45.6 µM), hits mostly activators | 0.007% of 380,000 active
# GLS inhibitor: inhibitors of human glutaminase (GLS); Potency, µM (doses to about 45.5 µM), hits mostly inhibitors; 0.21% of 410,000 active; GLS enzymatic activity, qHTS titration; AID 624170
#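 Assay buffer: 45 mM KH2PO4 pH 8.2, 0.02% Tween-20. hKGA acts on L-glutamine (1 mM solution added); product glutamate is reported by an oxidase/peroxidase Amplex Red coupling, with fluorescence taken at baseline and 30 min.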
# KCNH2 3.1 block: KCNH2 3.1 (human) potassium channel inhibition; activity change, % (tested at about 1.8 µM); 0.95% of 340,000 active; U2OS KCNH2 3.1, thallium flux FluxOr; hits give low values;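 active = maximum activity change below -70%; inconclusive = maximum activity change from -70% to -50%; inactive = maximum activity change above -50%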;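 note: thallium influx rate constant from kinetic fluorescence after stimulation buffer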
#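 Thallium flux via FluxOr fluorescence (Red40 quencher, 45 min loading) in U2OS cells virally expressing the KCNH2 3.1 isoform (1.77 x 10^8 /mL virus, overnight at 37 C). Rate constants from 2-min kinetic reads post-stimulation, normalised to positive and negative controls.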
# GLP-1R inv ag: GLP-1 receptor (human) inverse agonism; HEK293 GLP-1R CRE-luciferase, luminescence, 24 h; GLP-1R form is constitutively active; Potency, µM (series often up to 38.3 µM), usual class: inhibitors; 1.6% of 410,000 active; note: nearly all actives have a fitted effect of over 55% in size
#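 Seeding at 200 cells/uL, 12 h culture, 24 hr compound treatment, then luciferase reagent and a luminescence read; cells are HEK293 stably expressing a constitutively active GLP-1R plus cAMP-responsive luciferase.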
# HEK293 tox: cytotoxic in the GLP-1 receptor inverse agonist counter-screen; HEK293 cAMP-luciferase reporter cells, luminescence, 24 h; Potency, µM (top dose mostly 38.3 µM), most hits filed as inhibitors; 0.13% of 410,000 active;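 note: loss of luciferase light is scored as toxicity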
#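 Step one: seed cells (200 cells/uL, DMEM with 10% Nu serum, 1% pen-strep). Step two: 12-hour incubation at 37 deg C. Step three: pin 23 nL compound, incubate 24 hr. Step four: add luciferase reagent, read luminescence 12 min later.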
# hERG WT inh: inhibitors of human wildtype KCNH2 potassium channel. Q12809. U2OS, BacMam KCNH2, thallium flux FluxOr; hits give low values. activity change, % at 1.84 µM. 0.37% of 340,000 active;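 active = maximum activity change below -70%; inconclusive = maximum activity change between -70% and -50%; inactive = maximum activity change above -50%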
# Target sequence (Q12809 whole entry, looked up): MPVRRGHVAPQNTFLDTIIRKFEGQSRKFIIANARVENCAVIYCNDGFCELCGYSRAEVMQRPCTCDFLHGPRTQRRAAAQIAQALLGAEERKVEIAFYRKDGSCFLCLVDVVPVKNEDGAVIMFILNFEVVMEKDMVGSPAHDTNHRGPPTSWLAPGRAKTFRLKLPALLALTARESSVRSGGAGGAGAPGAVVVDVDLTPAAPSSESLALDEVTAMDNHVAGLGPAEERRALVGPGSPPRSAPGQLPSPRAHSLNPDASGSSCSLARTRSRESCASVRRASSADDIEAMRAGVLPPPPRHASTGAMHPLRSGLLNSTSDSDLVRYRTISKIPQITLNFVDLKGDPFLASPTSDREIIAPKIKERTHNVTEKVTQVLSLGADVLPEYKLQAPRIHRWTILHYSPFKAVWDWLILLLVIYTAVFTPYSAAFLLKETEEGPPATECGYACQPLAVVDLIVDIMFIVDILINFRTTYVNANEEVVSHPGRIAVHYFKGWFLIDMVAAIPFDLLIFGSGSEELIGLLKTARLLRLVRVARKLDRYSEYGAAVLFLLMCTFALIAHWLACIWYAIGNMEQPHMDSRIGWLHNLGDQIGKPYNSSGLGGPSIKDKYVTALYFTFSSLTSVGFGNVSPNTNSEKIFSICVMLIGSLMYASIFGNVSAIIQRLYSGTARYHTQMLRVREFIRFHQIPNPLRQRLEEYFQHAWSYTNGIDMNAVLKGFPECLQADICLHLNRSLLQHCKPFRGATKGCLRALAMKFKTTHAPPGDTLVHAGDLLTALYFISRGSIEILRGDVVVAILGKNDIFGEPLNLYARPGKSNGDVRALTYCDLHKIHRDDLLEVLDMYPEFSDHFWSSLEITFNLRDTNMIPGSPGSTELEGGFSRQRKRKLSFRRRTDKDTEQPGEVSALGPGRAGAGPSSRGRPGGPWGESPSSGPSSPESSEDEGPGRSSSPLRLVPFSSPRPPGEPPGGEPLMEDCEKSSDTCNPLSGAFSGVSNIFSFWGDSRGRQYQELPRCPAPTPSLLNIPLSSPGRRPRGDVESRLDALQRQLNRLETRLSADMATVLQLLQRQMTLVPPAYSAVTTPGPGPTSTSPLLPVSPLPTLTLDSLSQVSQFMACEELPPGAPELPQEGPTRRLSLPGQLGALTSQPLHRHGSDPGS
#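 U2OS cells transduced with wild-type KCNH2 virus are loaded with FluxOr dye for 45 min, and thallium flux is measured in kinetic reads before and after stimulation buffer. Rate constants are normalized to DMSO controls.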
# Hits are given with their value; 0 = inactive; ? = inconclusive; - = no result shown. Unless noted, calls come from the whole dose curve; as a rule, active = well fitted curve in the direction sought with a large enough effect; inconclusive = small, poorly fitted or top-dose-only effect, or another doubt; inactive = no such curve, though single readings can be large; an effect the other way counts as inactive or inconclusive.
SMILES,GLP1R ag,GLS inhibitor,KCNH2 3.1 block,GLP-1R inv ag,HEK293 tox,hERG WT inh
CCn1c(=O)c(C(C)=O)nc2ccccc21,0,0,0,0,0,0
Cc1cccc(-c2noc(CN(C(C)C)S(=O)(=O)c3ccc(Br)cc3)n2)c1,-,0,-,?,0,-
CC1CCCCC1NC(=O)c1cc(S(=O)(=O)N2CCCCC2)ccc1N1CCOCC1 (configuration not stated),0,0,0,0,0,0
COc1ccnc2c1c(=O)n(Cc1ccccc1Cl)c(=O)n2C,0,12.6µM,0,0,0,0
COc1cccc(CNc2nc3c(-c4cccc(C)c4)nnn3c3ccccc23)c1,0,0,-,0,0,-
CC(=O)OC1CCC2(C)C(COc3ccc4ccc(=O)oc4c3)C(C)(O)CCC2C1(C)C (configuration not stated),0,0,0,11µM,0,0
Cc1cc(CN2CCCC(CNC(=O)c3ccc(F)cc3)C2)cc(C)c1O (configuration not stated),0,0,0,0,0,0
CC(C)N=C(NS(=O)(=O)c1ccccc1)C(Cl)(Cl)Cl,0,0,0,3.98µM,?,0
CCOc1ccc(NCC(=O)c2ccc(C)cc2)cc1,0,?,0,0,0,0
COc1ccc(CNc2n[nH]c(-c3ccco3)n2)cc1OC,-,0,-,0,0,-
O=C1c2ccsc2SCCN1Cc1cccc(Cl)c1,0,0,0,12.6µM,0,0
Cc1cccc(C(=O)Nc2ccc(C(=O)Nc3ccc(O)cc3)cc2)c1,0,0,-,2.8µM,?,0
CCS(=O)(=O)N1CCc2cc(C(=O)Nc3cc(OC)c(Cl)cc3OC)ccc21,-,0,-,0,0,-
COc1ccc(CCN2C(=O)N(c3cccc(C)c3)C(=O)C2CC(=O)Nc2ccccc2)cc1OC (configuration not stated),-,0,-,0,0,-
COc1ccc(C(C)=O)cc1COC(=O)CCNS(=O)(=O)c1ccc(C(C)=O)cc1,0,0,0,0,0,0
COc1ccccc1-c1noc(-c2ccc(N3CCC(C)CC3)c([N+](=O)[O-])c2)n1,-,0,-,0,0,-
CCCCSCCCNC(=O)C1CCC(CNS(=O)(=O)c2c(C)cc(C)cc2C)CC1 (configuration not stated),-,0,-,0,0,-
CCc1noc(-c2ccc(N3CCCCC3C)c([N+](=O)[O-])c2)n1 (configuration not stated),-,0,-,?,0,-
O=[N+]([O-])c1ccc(/C=N/Nc2ncccc2[N+](=O)[O-])s1,0,0,0,?,1.1µM,0
CN(C)NC(=S)Nc1cccc(Cl)c1,0,0,0,0,?,0
CC(C)(C)c1csc(N/N=C/c2cccnc2)n1,0,11µM,0,0,0,0
C/C=C(\C)C(=O)Nc1cccc(C2=NOC3(C2)C[C@@H](C(N)=O)N(C(=O)c2ccccc2C(=O)c2ccccc2)C3)c1 (some centres not stated),0,0,0,0,0,0
COc1ccc(C(C)=O)cc1COC(=O)C(CO)NS(=O)(=O)c1ccc(Br)cc1 (configuration not stated),0,0,-79,0,0,0
Cc1cccc(Nc2nc(N)nc(CCl)n2)c1C,0,0,0,5.01µM,0,0
COc1cc(OC)c(OC)cc1CN1CCCC(C(=O)c2sccc2C)C1 (configuration not stated),0,0,0,?,0,0
SMILES,GLP1R ag,GLS inhibitor,KCNH2 3.1 block,GLP-1R inv ag,HEK293 tox,hERG WT inh
COc1cccc(CN2CCN(Cc3cc4ccccc4o3)CC2CCO)c1 (configuration not stated),0,0,0,?,0,0
O=C(Nc1cc(S(=O)(=O)N2CCCCC2)ccc1O)c1ccccc1NS(=O)(=O)c1ccc(F)cc1,0,0,0,?,?,0
CSc1ccc(/C=N/NC(=O)CN2CCN(Cc3ccc(C)cc3)CC2)cc1,0,0,-113,?,?,0
CCCC1OC(c2cc3c(cc2Cl)OCO3)OCC1CC (configuration not stated),0,0,0,11.2µM,0,0
O=C(CCNC(=O)c1ccccc1Cl)Nc1nc(-c2ccccc2Cl)cs1,0,0,0,7.9µM,0,0
CCCCN(C(=O)c1ccc(-c2ccc(Cl)cc2)o1)c1c(N)n(CCCC)c(=O)[nH]c1=O,0,0,0,?,0,-202
Cc1ccnc(NC(=O)c2cccc(S(=O)(=O)N3CCN(c4ccc(F)cc4)CC3)c2)c1,0,0,-72.1,?,0,0
COc1ccc(/C=C(\NC(=O)c2ccccc2)C(=O)N2CCCCC2)cc1OC,0,0,0,0,0,0
CCOCCCNC(=O)/C(C#N)=C/c1cc(OC)c(O)c([N+](=O)[O-])c1,0,0,0,?,?,0
COc1cccc(Cn2c(=O)n(-c3ccc(Br)cc3F)c(=O)c3sc4ccccc4c32)c1,0,0,-,0,0,-
[O-]/C(=C(\C(=S)Nc1ccc(SC(F)F)cc1)[n+]1ccccc1)c1ccc(Cl)cc1Cl,0,0,0,1.1µM,0,0
COc1cc(/C=N/NC(=O)c2ccccn2)ccc1OC(=O)c1ccccc1Br,0,0,-,?,11µM,0
CCN1C(=O)[C@H]2[C@@H](c3ccc(-c4cccc(Cl)c4)cc3)N[C@@](C)(C(=O)OC)[C@H]2C1=O,0,0,0,11µM,0,0
Cc1cccc(NC(=S)NC(C)(C)CC(C)(C)C)c1,0,0,0,10µM,?,0
COc1ccc(C2c3ccc4ccccc4c3Oc3ncn(CCN(C)C)c(=N)c32)cc1 (configuration not stated),0,0,0,4µM,?,0
COc1ccc(C(=O)N/C(=C\c2ccc(-c3cccc([N+](=O)[O-])c3)o2)C(=O)NCCCN2CCOCC2)cc1,0,0,0,?,0,0
C/C(=N\Nc1cc(N2CCCCC2)nc(C)n1)c1ccc(Br)cc1,0,0,0,10µM,?,0
Cc1cc(OCC(=O)OC(C)C(=O)Nc2ccc(N3CCOCC3)cc2)ccc1Cl (configuration not stated),0,0,0,0,0,0
O=C(CCl)Nc1cccc(-c2cnc3ccccc3n2)c1,0,0,0,8.91µM,?,0
Cc1ccc(Cn2c(C(=O)NCc3ccccc3Cl)cc3sccc32)cc1,0,0,-,0,0,-

# Compound activity from PubChem BioAssay.
